Assay results taken from PubChem BioAssay AID1159580 (chemical genetic matrix, 2015).
Several values for one entry are separate records, joined by “and”; a condition that tells them apart may be missing. Equal values may be shown once. Among all 5,500 compounds or so, about 2,000 (36%) were called active. Inconclusive results (about 18%) are left out. Cut-off read from the data, not from the text of the source: active = normalized growth mostly below about 0.91 (no sharp cut-off); inconclusive = no clear call, values can overlap the other calls; inactive = mostly above about 0.92. The list shows a part of the results.

Assay: chemical genetic growth profiling, strain panel (AID 1159580);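 note: tested at 20 µM; growth read once vehicle control cultures reached saturation at 30 °C; 1 = growth at the plate median or of vehicle wells; lower values mean less growth of the strain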
Details: S. cerevisiae deletion strains, growth OD

Measured: normalized growth

CNC(=O)O/N=C(\C)SC
inactive: locus YAL013W, strain DEP1, hits give low values 1 | locus YAL021C, strain ccr4, hits give low values 0.987 | locus YAL026C, strain drs2, hits give low values 1 | locus YAL030W, strain snc1, hits give low values 1.01 | locus YBL061C, strain skt5, hits give low values 1 | locus YBR009C, strain hhf1, hits give low values 1.01 | locus YBR021W, strain FUR4, hits give low values 1.03 | locus YBR023C, strain chs3, hits give low values 1 | locus YBR171W, strain sec66, hits give low values 1 | locus YBR229C, strain ROT2, hits give low values 1.01 | locus YBR231C, strain swc5, hits give low values 1 | locus YBR279W, strain paf1, hits give low values 0.999 | locus YCL011C, strain gbp2, hits give low values 1.01 | locus YCL016C, strain dcc1, hits give low values 0.998 | locus YCL029C, strain bik1, hits give low values 0.983 | locus YCL061C, strain MRC1, hits give low values 1 | locus YCL069W, strain vba3, hits give low values 1 | locus YCR088W, strain abp1, hits give low values 1 | locus YDL005C, strain med2, hits give low values 1 | locus YDL035C, strain GPR1, hits give low values 1.02 | locus YDL040C, strain nat1, hits give low values 0.999 | locus YDL074C, strain BRE1, hits give low values 1.07 | locus YDL101C, strain DUN1, hits give low values 1.02 | locus YDL134C, strain PPH21, hits give low values 1.01 | locus YDL185W, strain tfp1, hits give low values 0.988 | locus YDL192W, strain arf1, hits give low values 0.981 | locus YDR001C, strain nth1, hits give low values 1 | locus YDR069C, strain doa4, hits give low values 1 | locus YDR101C, strain arx1, hits give low values 0.983 | locus YDR137W, strain rgp1, hits give low values 1.01 | locus YDR150W, strain NUM1, hits give low values 1.01 | locus YDR159W, strain sac3, hits give low values 1 | locus YDR162C, strain NBP2, hits give low values 0.987 | locus YDR195W, strain ref2 0.971 | locus YDR297W, strain sur2, hits give low values 1.02 | locus YDR318W, strain mcm21, hits give low values 0.994 | locus YDR334W, strain swr1, hits give low values 0.999 | locus YDR335W, strain msn5, hits give low values 0.997 | locus YDR388W, hits give low values 0.984 | locus YDR392W, strain spt3, hits give low values 1 | locus YDR502C, strain sam2, hits give low values 0.993 | locus YEL003W, strain gim4, hits give low values 1 | locus YEL037C, strain rad23, hits give low values 1 | locus YEL061C, strain CIN8 (second series), hits give low values 1 | locus YEL061C, strain CIN8, hits give low values 1.01 | locus YER015W, strain faa2, hits give low values 0.982 | locus YER016W, strain bim1, hits give low values 1 | locus YER110C, hits give low values 0.977 | locus YER111C, strain swi4, hits give low values 0.996 | locus YER155C, strain BEM2 (second series), hits give low values 1.01 | locus YER155C, strain BEM2, hits give low values 1.01 | locus YER167W, strain BCK2, hits give low values 0.993 | locus YFR010W, strain ubp6, hits give low values 0.997 | locus YGL078C, strain dbp3, hits give low values 0.98 | locus YGL086W, strain mad1, hits give low values 0.984 | locus YGL167C, strain pmr1, hits give low values 0.996 | locus YGL173C, strain kem1, hits give low values 0.991 | locus YGL227W, strain vid30, hits give low values 1.01 | locus YGL240W, strain doc1, hits give low values 0.987 | locus YGL248W, strain PDE1, hits give low values 1.04 | locus YGL253W, strain hxk2, hits give low values 0.998 | locus YGR078C, strain PAC10, hits give low values 1 | locus YGR135W, strain pre9, hits give low values 0.998 | locus YGR229C, strain SMI1, hits give low values 1.03 | locus YGR252W, strain gcn5, hits give low values 0.986 | locus YHR013C, strain ard1, hits give low values 0.998 | locus YHR027C, strain rpn1, hits give low values 0.989 | locus YHR030C, strain SLT2, hits give low values 0.988 and 1.07 | locus YHR079C, strain IRE1 (second series), hits give low values 0.993 | locus YHR079C, strain IRE1, hits give low values 1.05 | locus YHR094C, strain hxt1, hits give low values 0.983 | locus YHR129C, strain ARP1, hits give low values 1.01 | locus YHR142W, strain chs7, hits give low values 1.01 | locus YHR200W, strain rpn10, hits give low values 0.99 | locus YIL066C, strain RNR3, hits give low values 1.03 | locus YIL073C, strain SPO22, hits give low values 0.995 | locus YIL125W, strain kgd1, hits give low values 0.986 | locus YIR030C, strain dcg1, hits give low values 0.98 | locus YJL092W, strain hpr5, hits give low values 0.996 | locus YJL095W, strain BCK1 (second series), hits give low values 0.996 | locus YJL095W, strain BCK1, hits give low values 1.01 and 1.04 | locus YJL115W, strain asf1, hits give low values 1 | locus YJL129C, strain trk1, hits give low values 1.01 | locus YJL134W, strain LCB3, hits give low values 1.02 | locus YJL154C, strain vps35, hits give low values 0.999 | locus YJL164C, strain tpk1, hits give low values 1 | locus YJL166W, strain qcr8, hits give low values 1 | locus YJL168C, strain set2, hits give low values 0.989 | locus YJL187C, strain SWE1 (second series), hits give low values 1.01 | locus YJL187C, strain SWE1, hits give low values 1.02 | locus YJR043C, strain POL32, hits give low values 1.01 | locus YJR066W, strain TOR1, hits give low values 0.988
